According to publication PMC13494018:

B1: design_598_15ab41e9-cad4-4381-8935-81f74b313fe8_1188_dldesign_0_cycle1_af2pred (protein)
chain: KEEEEKKKEEEWKKKADAEAAIEQGKNALEAAKKDPSKAKEAAKVAKKLAKRAPEAKEELEKIAKEAEAIGKA
B2: design_598_15ab41e9-cad4-4381-8935-81f74b313fe8_1154_dldesign_0_cycle1_af2pred (protein)
chain: EKAKKAAEYSSEAAKHAIKAAKLLKEAGAPQEVLNLLQEAIVNMDKAAEYYAAAMEAAKKNPELGPEIQAELKKAEEHTKKANELL
B3: design_598_15ab41e9-cad4-4381-8935-81f74b313fe8_887_dldesign_0_cycle1_af2pred (protein)
chain: GEEKSRAAAEALRAATRAVRAAAATAAAADPATAAAVRAAWAAAVKADDLADAEAALRAAAAAATDPATRALLNAAADAYATIAAIA
B4: design_598_15ab41e9-cad4-4381-8935-81f74b313fe8_1538_dldesign_0_cycle1_af2pred (protein)
chain: KEEAKKKVEEARKLVEEAKKLIEKGEYEKGLKLAEEAAELAHKTSVKYGAGEAEKVYKEASKVISLAWAKLAEAKK
B5: design_598_15ab41e9-cad4-4381-8935-81f74b313fe8_1446_dldesign_0_cycle1_af2pred (protein)
chain: IDSKKASELIREAVRNAQKAGEIAKSLPNGEEIKKRVAEALLLAIDPETAEEGIKLLEELAKEAEELNPEAGKHIKEAAEHLKKFAEL
B6: design_598_15ab41e9-cad4-4381-8935-81f74b313fe8_1361_dldesign_0_cycle1_af2pred (protein)
chain: DETKKALAEMSELRHQLDAEAKWYEKHAKESEKYKEAAKEAKEGADYAKKALKKAKEGTPEEALKAAKEALEELKKKEEKVEKLFKEA
B7: design_598_15ab41e9-cad4-4381-8935-81f74b313fe8_790_dldesign_0_cycle1_af2pred (protein)
chain: MEKEAEKFAEEGKKKVEELKKKLEENKDNAEKNEELAKKARELAKEFEEEGKKAPEEMRKKLAEIAQEAREVAAEAKGLAIIAKEK
B8: design_598_15ab41e9-cad4-4381-8935-81f74b313fe8_1028_dldesign_0_cycle1_af2pred (protein)
chain: SDEKLAAEASQVGLELKAEVKAGNANPEIKEKLSKEALEKAEKAVKEFEKKSPAAGKVAKEMLKKIKEAAKE
B9: design_598_15ab41e9-cad4-4381-8935-81f74b313fe8_801_dldesign_0_cycle1_af2pred (protein)
chain: AEKEKKIEELEAKAKEYEAKGKAAEAAGDYKTAAEYYEKAADAYLEMAKVDPEKAEEYIKKAQELYRKSIQYEAKASAA
B10: design_598_15ab41e9-cad4-4381-8935-81f74b313fe8_686_dldesign_0_cycle1_af2pred (protein)
chain: SPTEMQEALTDADGYAVLAKNAGIEEVAKKAKEAAKKIKELIKQARADPSKAPELAKKAKELAKEAEKEFEKAKKEFE
B11: design_598_15ab41e9-cad4-4381-8935-81f74b313fe8_1263_dldesign_0_cycle1_af2pred (protein)
chain: GMEEIEKRNEEVKKKAEELKKQVEKAEKLAEKGDPEGKKLAEETKKKAIELAKSNPEAEPEVKTEITEIAVEAQGIEHLMKIK
B12: design_598_15ab41e9-cad4-4381-8935-81f74b313fe8_1370_dldesign_0_cycle1_af2pred (protein)
chain: AEFAVKILETLAERVPPEYAVVAREAAEIVKEKGAEGAREAARLVREAAERNPELPEEHRKAMLNAARVLEILAEAE
B13: design_598_15ab41e9-cad4-4381-8935-81f74b313fe8_273_dldesign_0_cycle1_af2pred (protein)
chain: SMAKKIEEGKKLAEELREAVRTAQAIGARLDALVAADPSVAPLATEIRAKASEAIFKIADGKEEEGKALMEEATALAAAAEAAAAAAA
B14: design_598_15ab41e9-cad4-4381-8935-81f74b313fe8_231_dldesign_0_cycle1_af2pred (protein)
chain: AEAELARAREVAKRVAEKLREAAKEAEKIDPEVAEKGRKVAEAAEAATAGTVEEIAAATQEARQALAEAEFLVKK
B15: design_598_15ab41e9-cad4-4381-8935-81f74b313fe8_1360_dldesign_0_cycle1_af2pred (protein)
chain: DPAQAAFTAKAKERAEQLKALAKEFPEEAEKLTKLAEEGLKLAAGDAETQKKAAEKLQEAYELAAEARAKKA
B16: design_598_15ab41e9-cad4-4381-8935-81f74b313fe8_1476_dldesign_0_cycle1_af2pred (protein)
chain: SEEKKKEEEKKVKEAEKLAKKAKEAAKKGDVKTAKEYYEKAKKIAKEVKKEGSKELATKAANAAQEAYQAYREAEAKA
B17: design_598_15ab41e9-cad4-4381-8935-81f74b313fe8_1042_dldesign_0_cycle1_af2pred (protein)
chain: NLEELIKKAIKAAEKGDAKGAVTYVMDAGAEAGDMKLAVEVGRKIQELLATDPAAGKAASAALIKEAGKKFL
B18: design_598_15ab41e9-cad4-4381-8935-81f74b313fe8_1412_dldesign_0_cycle1_af2pred (protein)
chain: DSPAMQLNEALTDAKYAADKIKEVDPSLAPEAQALYDKVKALLEKARKGDAATVAAAAKEAKALAEQAEKLLKQAKERAKKA
B19: design_598_15ab41e9-cad4-4381-8935-81f74b313fe8_1419_dldesign_0_cycle1_af2pred (protein)
chain: DIAKVTQQAQEELTEYAFKVPELKEEFDAARKESVKLGKEGASTSPEAAEKASKEIKKITEEMKKKAEEAL

molecular target: VTCN1, Q7Z7D3
Sequence (Q7Z7D3 whole entry): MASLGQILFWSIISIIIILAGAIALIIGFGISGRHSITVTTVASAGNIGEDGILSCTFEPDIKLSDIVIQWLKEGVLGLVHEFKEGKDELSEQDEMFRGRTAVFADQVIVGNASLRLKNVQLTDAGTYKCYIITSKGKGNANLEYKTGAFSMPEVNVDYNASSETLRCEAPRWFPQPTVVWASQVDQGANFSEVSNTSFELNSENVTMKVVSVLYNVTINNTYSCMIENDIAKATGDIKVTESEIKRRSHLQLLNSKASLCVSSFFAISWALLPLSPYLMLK

Binding in a display sort, inactive:
B1 not found, B2 not found, B3 not found, B4 not found, B5 not found, B6 not found, B7 not found, B8 not found, B9 not found, B10 not found, B11 not found, B12 not found, B13 not found, B14 not found, B15 not found, B16 not found, B17 not found, B18 not found, B19 not found
